Screening results from PubChem BioAssay.
Hits are enriched below; roughly 2.8% of the tested compounds scored in any of these assays.
proKLK7 act – proKLK7 zymogen activators, primary screen, biochemical, fluorescence intensity | purified proKLK7, EDANS-DABCYL substrate fluorescence; 100% is mature enzyme control, 0% vehicle | activation, % at 7 µM | 370,000 compounds, 0.9% hits | AID 652039, 2013;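 active = activation above the mean of all tested compounds plus 3 SD, computed per campaign excluding outliers beyond control limits, cut at about 13% in these data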
Target sequence (P49862 whole entry, looked up): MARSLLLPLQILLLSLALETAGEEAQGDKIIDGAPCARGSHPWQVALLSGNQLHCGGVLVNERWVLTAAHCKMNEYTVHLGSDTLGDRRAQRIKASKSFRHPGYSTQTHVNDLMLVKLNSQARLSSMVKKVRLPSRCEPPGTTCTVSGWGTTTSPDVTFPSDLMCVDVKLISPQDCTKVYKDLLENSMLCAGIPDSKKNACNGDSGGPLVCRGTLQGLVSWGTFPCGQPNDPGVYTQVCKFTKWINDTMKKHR
MsrA act – bovine MsrA enzyme activators, primary screen, biochemical, absorbance, HTS. purified bovine MsrA, absorbance read-out. Methionine sulfoxide reductase A (Bos taurus). activation, % at 10.6 µM. 360,000 compounds, 0.3% hits; in the data active = activation above about 7.5%;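 note: 0% = vehicle and 100% = reference activator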
SMARCA2 act – SMARCA2 (BRM) function activators, primary screen, cell-based, luminescence, high throughput. MG213 cells, MMTV-luciferase reporter, dexamethasone, overnight. activation, % at 9.1 µM. 370,000 compounds, 1% hits. AID 652017, 2013; in the data active = activation above about 7.8%;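 note: 0% = vehicle wells and 100% = reference activator wells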
MsrA inh – bovine MsrA enzyme inhibitors, primary screen, biochemical, absorbance, HTS; purified bovine MsrA, absorbance read-out; inhibition, % at 15.5 µM; 360,000 compounds, 0.75% hits; Methionine sulfoxide reductase A (Bos taurus); AID 651718, 2012; in the data active = inhibition above about 4.5%;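 note: 0% = vehicle wells with enzyme and 100% = reference inhibitor wells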
proKLK7 act conf – proKLK7 zymogen activators, confirmation, biochemical, fluorescence intensity, triplicate; shares compounds with proKLK7 act; purified proKLK7, EDANS-DABCYL substrate fluorescence; scaled: vehicle 0, mature enzyme 100; activation, % at 7 µM; 3,200 compounds, 68% hits; AID 686949, 2013;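 active = activation, as change over the incubation, above the mean of all tested compounds plus 3 SD, cut at about 13% in these data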
EDANS-DABCYL int – EDANS-DABCYL substrate optical interference, artefact control for kallikrein-7 zymogen activator project, biochemical, fluorescence intensity, high throughput. shares compounds with proKLK7 act. no enzyme, 4 h; solvent 0%, active enzyme control 100%. activation, % at 7 µM. 3,200 compounds, 80% hits. AID 686952, 2013;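 active = activation above the all-compound mean plus 3 SD, ignoring values outside control-based bounds, cut at about 4.8% in these data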;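 note: value is the 4 h activation minus the activation read at time zero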
EDANS interf – EDANS fluorescence interference in dose response, no enzyme; shares compounds with proKLK7 act; EDANS-DABCYL peptide fluorescence interference; EC50, µM; 250 compounds, 20% hits; AID 720493;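 active = compounds that raise the fluorescence signal in this interference counterscreen, with EC50 at or below 10 µM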;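 note: intact quenched peptide substrate alone read at 355 nm excitation and 520 nm emission; signal is fluorescence gain from T0 to T4 after four hours at room temperature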
Numbers without * were called inactive; i = inactive; / = no result shown.

SMILES | proKLK7 act | MsrA act | SMARCA2 act | MsrA inh | proKLK7 act conf | EDANS-DABCYL int | others
Cc1cc(C)c2c(n1)nn1c(NCCN3CCOCC3)cc(C)nc21 | 33.4* | -5.3 | -2.2 | 1.6 | 40.3* | 31.9* | EDANS interf=>69.5
O=c1c(-c2ccc3c(c2)OCCO3)coc2c(CN3CCOCC3)c(O)ccc12 | 13.4* | -1.6 | 4.9 | 3.0 | 20.5* | 19.2*
CC1(C)CC(=O)c2cc(OCC(=O)NCCCN3CCN(c4ccc(F)cc4)CC3)ccc2O1 | 16.6* | -0.8 | -2.5 | -1.6 | 4.0 | 2.0
Cc1cc(=O)n2cn[nH]c2n1 | -0.4 | -1.3 | 0.4 | -0.5 | / | /
COCCNC(=O)c1cc2c(c(-c3cccc(C#Cc4ccc(OC)c(OC)c4)c3)n1)[C@H](CCO)N(S(=O)C(C)(C)C)C2 (stereo not given in full) | 0.4 | -1.2 | 1.6 | -0.4 | / | /
O=C(Nc1ccc2nc(-c3ccccn3)c(-c3ccccn3)nc2c1)N1CCOCC1 | 36.2* | -3.7 | -1.4 | 0.1 | 69.9* | 65.6*
Nc1cccc([N+](=O)[O-])c1 | 0.3 | -2.0 | -0.9 | -1.2 | / | /
Cc1c(O)ccc2c(CN3CCOCC3)cc(=O)oc12 | 41.2* | -3.7 | 0.8 | 1.0 | 65.1* | 67.2*
COC(=O)[C@]12C[C@H](CC(=O)NCCCN3CCCC3=O)C(=O)N(Cc3ccc(Cl)cc3Cl)C1=C[C@H](C(C)(C)C)O[C@@H]2C | -0.7 | / | 0.5 | / | / | /
Cc1ccc(/C=C2/NC(=O)N(Cc3ccccc3)C2=O)s1 | 17.4* | -5.5 | 0.2 | 1.5 | 5.3 | -24.5
O=C1c2cnc3ncnn3c2CC2c3ccccc3CCN12 (stereo not given) | 100.9* | 0.4 | -3.9 | -0.3 | 195.5* | 178.9*
C[C@H](O)[C@@H]1CN2CCc3c([nH]c4ccccc34)[C@@H]2C[C@@H]1N(C)C(=O)Nc1ccc(F)cc1 | 15.7* | -9.7 | -4.7 | 3.2 | 2.9 | 1.9
CC1=C(C(=O)N2CCOCC2)CC(CC(=O)NC2CCCC2)C(=O)N1Cc1ccccc1 (stereo not given) | -0.8 | -5.6 | -6.7 | 0.2 | / | /
CCC1CCc2sc(C(=O)N(C)CC(=O)Nc3ccc(OC)cc3)cc2C1 (stereo not given) | 1.1 | 0.5 | -2.1 | 0.5 | / | /
COc1ccc(-c2cc(C(F)(F)F)n3nc(C(=O)NCCCn4ccnc4)cc3n2)cc1 | 57.4* | -0.7 | -0.9 | 1.4 | -215.6 | -197.7
Cc1ccc2c(CN3CCN(Cc4ccc5c(c4)OCO5)CC3)cc(=O)oc2c1C | 0.7 | -3.9 | -2.8 | 0.1 | / | /
CN1C(=O)C2C(c3ccc(N(C)C)cc3)NN(Cc3ccccc3)C2C1=O (stereo not given) | 15.2* | -3.7 | -3.0 | 2.2 | 14.0* | 13.2*
Cc1coc2c(C)c3oc(=O)c(CC(=O)N[C@@H](CC(C)C)C(=O)O)c(C)c3cc12 | 8.6 | -4.7 | 1.3 | 0.3 | / | /
COc1cccc(Oc2c(C)oc3c(CN4CCCC4)c(O)ccc3c2=O)c1 | 75.4* | -10.8 | -2.0 | 1.6 | 73.7* | 78.2*
COc1ccc(-n2c(O)c(/C=N/NS(=O)(=O)c3ccc(C)c([N+](=O)[O-])c3)c3ccccc3c2=O)cc1OC | 15.1* | -3.4 | -3.0 | 1.8 | 40.8* | 43.6*
COc1ccc(-c2cc(C(=O)O)c(C)o2)cc1OC | 0.6 | 2.1 | 7.2 | 0.0 | / | /
COC(=O)C(Cc1ccccc1)NC(=O)C(N)CC(=O)O (stereo not given) | 0.3 | / | -4.0 | / | / | /
Cc1cc(=O)n2c3c(c4c(cc13)c(CN(C)C)cc(=O)n4C)OC2 | 29.9* | -1.2 | -11.8 | 2.3 | 14.9* | 17.1*
O=C(Nc1ncc2c(n1)-c1ccccc1OC2)c1ccc(F)cc1 | 32.0* | -2.7 | 0.9 | 1.3 | 14.7* | 11.7* | EDANS interf=i
COc1cc2ccccc2nn1 | 23.4* | -5.0 | 2.9 | 0.2 | 32.7* | 39.1*
SMILES | proKLK7 act | MsrA act | SMARCA2 act | MsrA inh | proKLK7 act conf | EDANS-DABCYL int | others
Cc1cccc(Nc2n[nH]c(=S)s2)c1C | -0.3 | 6.8 | -1.9 | -0.9 | / | /
Cc1cc(C)c2cc(C#N)c(NCCCNC(=O)CCC(=O)O)nc2c1 | 15.3* | -1.6 | 4.4 | 2.2 | 20.3* | 22.2*
Cc1cnc(-c2nnc(N(C)C(=O)C3CCCO3)s2)cn1 (stereo not given) | 74.5* | -1.7 | -1.2 | 1.0 | 114.0* | 108.0*
O=S(=O)(Nc1cccc(-c2cn3cccnc3n2)c1)c1ccccc1 | 70.0* | -3.5 | -4.6 | 2.1 | 14.9* | 17.7*
CCCCCCCCN1C(=O)[C@@H](CC(=O)N2CCC(c3ccccc3)CC2)C[C@@]2(C(=O)OC)C1=C[C@H](C(C)C)O[C@@H]2C1CC1 | 0.1 | / | -0.9 | / | / | /
NC(=Nc1nc(-c2ccccn2)cc2ccccc12)c1ccccn1 | 0.3 | -1.6 | 1.7 | 0.9 | / | /
OC(c1cccnc1)c1nc(-c2ccc3c(c2)OCO3)cs1 (stereo not given) | -0.1 | -1.4 | 0.4 | -0.3 | / | /
Cc1c(O)ccc2c(CN3CCN(CCO)CC3)cc(=O)oc12 | 66.2* | 2.7 | 0.1 | 0.3 | 68.1* | 69.4*
COc1cc2c(cc1OC)CN(Cc1cc(=O)oc3cc(C)c(Cl)cc13)CC2 | 14.7* | 0.0 | -0.7 | -0.2 | -7.7 | -5.8
CCC1CCCN1Cn1cnc2c([nH]c3ccccc32)c1=O (stereo not given) | 1.9 | -4.7 | 0.1 | -0.2 | / | /
COc1ccc(-c2ccc3nnc(SCC(=O)N4CCCC4)n3n2)cc1 | 15.2* | -1.0 | -1.6 | 0.3 | 17.2* | 12.7* | EDANS interf=>69.5
Cc1c(C)c2c(OCC(=O)N[C@@H](C)C(=O)O)cc3c(c2oc1=O)CCC(C)(C)O3 | 30.7* | 0.9 | -0.6 | 2.3 | 72.0* | 68.6*
CC(Cl)=CCn1c(NCCc2ccccc2)nc2c1c(=O)n(C)c(=O)n2C | 0.5 | -8.7 | -6.2 | 0.3 | / | /
CN(C)/C=N/c1sc2c(c1C#N)CCCCC2 | -0.4 | -10.8 | 1.5 | 2.0 | / | /
CCOc1ccccc1Oc1c(C)oc2c(CN3CCN(C)CC3)c(O)ccc2c1=O | 77.3* | -3.1 | -3.6 | 3.7 | 76.8* | 74.3*
O=C(OC12CCCN(C1)/C(=C/c1ccncc1)C2)c1ccco1 (stereo not given) | -0.1 | / | -0.2 | / | / | /
Cc1c(Br)c(=O)oc2c(Br)c(O)c(O)cc12 | -15.4 | 4.2 | -1.9 | 0.5 | / | /
O=C(Cc1cccs1)N/N=C\c1ccc([N+](=O)[O-])s1 | 0.5 | 5.9 | -5.6 | 3.7 | / | /
Cc1cccn2c(=O)c3cc(C(=O)NCCN4CCOCC4)c(=N)n(Cc4ccc(F)cc4)c3nc12 | 16.7* | -0.3 | 4.0 | 0.4 | -12.0 | -6.5
OC1CN=C2CCCc3c2n(c2ccc(Cl)cc32)C1 (stereo not given) | 17.2* | -4.1 | 1.7 | 1.3 | -37.8 | -28.5
O[C@H](COc1cc(F)cc(F)c1)CN1CCC(C(O)(c2ccccc2)c2ccccc2)CC1 | 0.0 | / | -4.2 | / | / | /
